Reference: PubChem BioAssay AID720567 (Broad Institute, 2013)
Entries with a potency or affinity are not part of this list. The source made the active and inactive calls. No rule for the calls is given here.

Assay: toxicity toward HEK293 cells – cell-based, dry powder samples, cytotoxicity control, dose response (AID 720567)
Settings: plate reader; series mostly up to 15 µM; activity change, negative = cytotoxicity: at the top concentration

| SMILES | activity change, negative = cytotoxicity |
| --- | --- |
| COc1ccc(-c2nnc(SCc3ccccc3)o2)cc1 | -8.12% (inactive) |
| Cc1ccc(C(=O)c2cc([N+](=O)[O-])ccc2N2CCOCC2)cc1C | -18.1% (inactive) |
| COc1cc(Nc2c3c(nc4ccccc24)CCCC3)cc(OC)c1OC | 3.16% (inactive) |
| Cc1cc(C)nc(/N=C(\N)Nc2ccc(OCc3ccccc3)cc2)n1 | -3.13% (inactive) |
| CCOC(=O)c1ccc(Oc2cc(C)nc(SC)n2)cc1 | -26.2% (inactive) |
| Brc1ccc(CSc2nnc(-c3ccccc3)o2)cc1 | -7.34% (inactive) |
| CC(=O)c1cccc(NC(=O)CSc2ncc(C(=O)Nc3ccccc3)c(=O)n2C)c1 | -4.7% (inactive) |
| COc1ccccc1-c1nnc(SCc2ccccc2)o1 | 3.21% (inactive) |
| Cc1cnc(NC(=O)c2cc(S(=O)(=O)N(C)C)ccc2N2CCCC2)s1 | 32.1% (inactive) |
| Cc1[nH][nH]c(=O)c1C(c1ccc(-c2ccc(Cl)c(Cl)c2)o1)c1c(C)[nH][nH]c1=O | 9.38% (inactive) |
| CCCCOc1ccccc1C1CC(=O)NC2=C1C(=O)CCC2 (stereo not drawn) | -19.1% (inactive) |
| CCCNS(=O)(=O)c1cccc(C(=O)OCc2cc(=O)oc3cc(OC)ccc23)c1 | -7.85% (inactive) |
| O=C(Cc1ccccc1)c1nnc(-c2ccccc2)o1 | 77% (inactive) |
| COc1ccccc1CSc1nnc(-c2ccccc2)o1 | -20% (inactive) |
| COc1cc(-c2nnc(SCC3(c4ccc(Br)cc4)OCCO3)o2)cc(OC)c1OC | 18.2% (inactive) |
| O=C1CCN(Cc2ccccc2)c2cc3ccccc3cc21 | 47.8% (inactive) |
| COc1ccc2c(COC(=O)c3cccc(S(=O)(=O)NCC(C)C)c3)cc(=O)oc2c1 | -5.18% (inactive) |
| CCN(CC)CCCNc1nc2cc(OC)c(OC)cc2c2nc(-c3ccccc3)nn12 | -12.8% (inactive) |
| Nc1nc(=S)c2ncn([C@@H]3O[C@H](CO)[C@@H](O)[C@H]3O)c2[nH]1 | -93.6% (inactive) |
| CC(=O)N1CCC(=O)c2cc3ccccc3cc21 | 13.5% (inactive) |
| Cc1cc(=O)[nH]c(N/N=C/c2cc(C)n(CC(F)(F)F)c2C)n1 | -27.8% (inactive) |
| CCN(CC)CCC(=O)Nc1cccc2c1C(=O)c1ccccc1C2=O | -5.32% (inactive) |
| CCN(CC)CCOc1ccc2c(c1)C(=NNC(=O)c1ccccn1)c1cc(OCCN(CC)CC)ccc1-2 | -8.53% (inactive) |
| O=C1CCNc2cc3ccccc3cc21 | -12% (inactive) |
| Cc1ccc(/C=N/NC(=O)C2COc3ccccc3O2)s1 (stereo not drawn) | -6.12% (inactive) |
| CCOc1ccc(S(=O)(=O)NCc2ccccn2)cc1NC(=O)c1ccccc1F | -25% (inactive) |
| COc1ccccc1OCC(=O)NNC(=O)c1ccoc1C | -0.78% (inactive) |
| Cc1ccc(Oc2ccc(S(=O)(=O)N3CCOCC3)cc2C(N)=O)c(-n2nc3ccccc3n2)c1 | -27.3% (inactive) |
